Screens deposited in PubChem by National Center for Advancing Translational Sciences (NCATS).
DRD3 agonist: agonists of human D3 dopamine receptor; P35462; D3R DiscoveRx beta-arrestin cells, luminescence, 90 min; max activation, %; actives 0.58% (n = 410,000); AID 652048; in the data active = max activation above about 30%; also: 0% is about no effect
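Agonist mode: compounds and dopamine controls were applied to plated cells for 90 min at 37 degrees C after an overnight attachment at 1500 cells/well. Luminescent read-out followed 30 - 60 minutes at room temperature with DiscoveRx detection reagent.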
DRD3 antagonist: D3 dopamine receptor (human) antagonism; max response, negative = inhibition, %; D3R cells, DiscoveRx beta-arrestin luminescence, antagonist mode; active compounds read low; actives 2.5% (n = 360,000); AID 652054; P35462; in the data active = max response below about -50%; inconclusive = no clear call, values can overlap the other calls; also: % is scaled to controls: 0 for no effect and ±100 for the full control effect
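Cells plated overnight at 1500 cells/well, then exposed to library compounds with dopamine controls for 90 minutes at 37 degrees C. DiscoveRx reagent added for 30–60 minutes at room temperature; luminescence read, quantitative HTS format.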
GLP1R inv ag: inverse agonists of human GLP-1 receptor. P43220. HEK293 GLP-1R CRE-luciferase, luminescence, 24 h; GLP-1R form is constitutively active. Potency, µM (top dose mostly 38.3 µM), for inactives: at the highest dose activity change, negative = inhibition, usual class: inhibitors. actives 1.6% (n = 410,000). AID 624417; also: potency is read from the fitted curve at half-maximal effect; % is scaled to controls: 0 for no effect and ±100 for the full control effect; nearly all actives have a fitted effect of over 55% in size
Target sequence (P43220 whole entry, looked up): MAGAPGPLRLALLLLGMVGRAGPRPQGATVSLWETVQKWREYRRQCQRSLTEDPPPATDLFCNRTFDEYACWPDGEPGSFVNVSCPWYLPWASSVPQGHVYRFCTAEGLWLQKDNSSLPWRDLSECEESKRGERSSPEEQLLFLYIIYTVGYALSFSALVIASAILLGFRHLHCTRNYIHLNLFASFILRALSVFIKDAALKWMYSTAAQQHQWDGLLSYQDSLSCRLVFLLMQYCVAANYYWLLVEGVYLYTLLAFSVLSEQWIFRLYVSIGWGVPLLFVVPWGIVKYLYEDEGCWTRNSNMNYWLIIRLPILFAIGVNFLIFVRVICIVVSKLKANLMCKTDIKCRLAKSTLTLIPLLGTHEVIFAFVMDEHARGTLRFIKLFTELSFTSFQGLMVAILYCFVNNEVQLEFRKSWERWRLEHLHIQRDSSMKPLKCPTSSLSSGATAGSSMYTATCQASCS
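HEK293 cells stably co-expressing a cAMP-responsive luciferase reporter and constitutively active GLP-1R were seeded, incubated 12 h, then exposed to compounds for 24 h at 37 C. Luminescence was read 12 min after detection reagent; inverse agonists lower signal.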
GLP1R ag: GLP-1 receptor (human) agonism. P43220. HEK293 GLP-1R CRE-luciferase, luminescence, 4-6 h; cells express a hypersensitive GLP-1R form. actives 0.007% (n = 380,000). AID 624172. Potency, µM (series often up to 45.6 µM), without a hit: at the highest dose activation, hits mostly activators; also: potency is read from the fitted curve at half-maximal effect; % of control where 0% means no effect
* = called active by the depositor; ? = inconclusive; · = no result shown. An excerpt weighted towards active compounds, which were near 4.3% of everything screened. Unless noted, calls follow the shape of the dose curve; as a rule, active = well fitted curve in the direction sought with a large enough effect; inconclusive = small, poorly fitted or top-dose-only effect, or another doubt; inactive = no such curve, though single readings can be large; an effect the other way counts as inactive or inconclusive.

SMILES | DRD3 agonist | DRD3 antagonist | GLP1R inv ag | GLP1R ag
COc1ccc(CC(=O)NCc2nn(-c3ccccc3)nc2C)cc1OC | -1 | -7 | 12% | -2%
O=C(NC1CCCc2c1cnn2-c1ccccc1F)c1ccccc1N1CCOCC1 (configuration not stated) | -2 | 6 | 7.9µM* | 4%
COC(=O)c1ccccc1NC(=O)CSc1nc(C)c(Cl)c(C)c1C#N | -22 | · | 5% | ·
C[C@H](CO)N1C[C@H](C)[C@@H](CN(C)S(=O)(=O)c2cn(C)cn2)Oc2c(NS(=O)(=O)c3ccccc3)cccc2C1=O | 49* | 50 | 22% | -4%
NC(Cc1ccc(C(F)(F)F)cc1)c1csc(NC(=O)Nc2ccccc2Cc2ccccc2)n1 (configuration not stated) | 5 | 21 | ? | -24%
CCOc1ccc2nc(NC(=O)CS(=O)(=O)c3ccc(C)cc3)sc2c1 | 38* | 122 | -1% | 17%
CCOc1ccc(-c2c(C)nn3c(C)c(C(=O)NCC(C)c4ccccc4)cnc23)cc1OCC (configuration not stated) | 3 | · | 7% | ·
CCOC(=O)c1cccc(NC(=O)CCc2c(C)nc3c4cccnc4nn3c2C)c1 | -17 | · | 5% | ·
O=C(NCCN1CCC(n2c(=O)[nH]c3ccccc32)CC1)c1ccccc1Cl | -12 | -100* | 15% | 5%
Cc1ccc(Cl)cc1-c1cc(C(=O)NCC2CCCCC2)[nH]n1 | -23 | -70* | -5% | 5%
Cc1ccc(OCC(=O)N2N=C(C(F)(F)F)CC2(O)C(C)(C)C)cc1C (configuration not stated) | 4 | -1 | -57% | -2%
Cc1ccccc1C(=O)NC1CCN(Cc2ccccc2)CC1 | -17 | -16 | 2% | 2%
C#CCSc1nc(Cc2ccc(Cl)cc2)nc2ccccc12 | 48* | 19 | 0% | 5%
O=C(C[C@H]1CC[C@H](NC(=O)Nc2ccccc2F)[C@@H](CO)O1)NCc1ccc(-c2ccccc2)cc1 | 15 | 24 | 6% | ·
CCc1ccc(C2=C(C)C(N3CCC(C(=O)NCCc4ccco4)CC3)=NS2(=O)=O)cc1 | -7 | · | -8% | ·
CCO[C@@H]1OC(C(=O)NC2CC2)=C[C@H](c2c[nH]c3ccccc23)[C@H]1CCCO | 4 | -65* | 0% | -1%
CCOc1ccc(OCC(=O)Nc2nnc3n2CCS3)cc1 | -11 | · | 4% | 7%
CCCCN(Cc1cc2ccccc2[nH]c1=O)C(=O)c1cccc(Cl)c1 | 6 | · | 3% | ·
CCOC(=O)C1(C)/C(=N/Nc2cccc(Cl)c2)C(=O)C(=O)N1c1ccccc1 (configuration not stated) | -7 | -75* | ? | -8%
O=c1c2ccccc2nc(SCCN2CCOCC2)n1CCc1ccccc1 | -6 | 17 | 10µM* | 26%
COc1cccc(CNS(=O)(=O)c2cccc(S(=O)(=O)N3CCOCC3)c2)c1 | 7 | 12 | 0% | -1%
NS(=O)(=O)c1ccc(Oc2ccc(S(N)(=O)=O)cc2)cc1 | 5 | -9 | 2% | 8%
CCOc1ccccc1OCCCC(=O)N1CCN(S(=O)(=O)c2ccc(Cl)cc2)CC1 | 5 | -3 | -15% | 2%
CCN(CC)CCNC(=O)c1c(C)n(-c2ccccc2)c2cc(Br)c(OC)cc12 | -2 | -65* | ? | -18%
O=C(Cn1c(=O)n2nc(-c3cccc(F)c3)nc2c2ccccc21)N1CCN(c2ccc(F)cc2)CC1 | -12 | · | 10% | ·
SMILES | DRD3 agonist | DRD3 antagonist | GLP1R inv ag | GLP1R ag
CCN(CC)C(=S)SCC(=O)NC12CC3CC(CC(C3)C1)C2 | 3 | 5 | 2.8µM* | 18%
O=C(Nc1cccc(Cl)c1)OCCN1CCN(Cc2ccccc2)CCC1=O | 34* | -17 | ? | -6%
COC(=O)c1ccc2c(c1)C(C)(C)C(/C=C/c1ccc(OC)c(OC)c1OC)=[N+]2C | -21 | -88* | ? | -21%
CCOC(=O)C1(Cc2cccc(OC)c2)CCN(Cc2cccc3c2OCO3)CC1 | -24 | -10 | 10µM* | 4%
COCCCn1c(SCc2nnc(-c3ccccc3)o2)nc2sc3c(c2c1=O)CCC3 | 11 | 14 | 9% | -6%
Cc1ccc(C2c3[nH]c4ccccc4c3CCN2C(=O)CCC2CCCC2)cc1 (configuration not stated) | 6 | · | 10µM* | ·
S=C1NC[C@H](CC2CCCCC2)N1CC1CCCCC1 | -50 | ? | 4.5µM* | 1%
CCC(=O)N1CCc2cc(Br)cc(S(=O)(=O)CCC(=O)NCc3ccccc3)c21 | 2 | · | 3% | ·
C=C(C1=CCN(S(=O)C(C)(C)C)[C@H]1CCO)c1ccccc1 (some centres not stated) | -25 | -6 | 11µM* | -1%
COc1ccc(-c2cc(C(F)(F)F)nc(SCCC(=O)Nc3cccc(O)c3)n2)cc1 | 1 | · | ? | -8%
Cc1ncsc1C(=O)N1N=C2/C(=C/c3ccc(N4CCOCC4)cc3)CCCC2C1c1ccc(N2CCOCC2)cc1 (configuration not stated) | 11 | 1 | -5% | 21%
C=CCn1c(=O)/c(=C/c2cc(OC)c(OC)c(OC)c2)s/c1=C(/C#N)c1nc2ccccc2n1C | 7 | -51* | 23% | 7%
O=C(CCc1ccccc1)NCCc1csc(-c2cccc(F)c2)n1 | -18 | · | ? | ·
C=CCn1c(CCNC(=O)c2ccc(Cl)c(Cl)c2)nnc1SCCOc1ccc(OC)cc1 | -15 | 6 | -23% | 1%
CC#CCN1C(=O)N[C@@H](c2ccccc2)C(C(=O)OC)=C1C | 20 | 2 | 0% | 17%
O=C(NC1CCCCC1)c1ccc2c(c1)OCCO2 | -12 | -12 | ? | 13%
O=C(O)C1C2C=CC(C2)C1C(=O)NC1CCS(=O)(=O)C1 (configuration not stated) | 6 | -102* | 9% | 1%
Cc1ccc(NC(=O)C2(C)CCN2C(=O)Cc2ccc(C(C)C)cc2)cc1 (configuration not stated) | 4 | 25 | ? | 14%
O=C(Nc1ccccc1)c1nc[nH]c1C(=O)N1CCN(c2ccccc2)CC1 | 20 | -13 | 1% | -2%
Cc1ccccc1S(=O)(=O)N1[C@@H](c2ccccc2)C(C(=O)O)=CC[C@H]1c1ccc(Cl)cc1 | -30 | -56* | 7.1µM* | -4%
CCOc1ccc(CCN2C(=S)N([C@@H](CC(C)C)CN3CCCC3CN3C(=S)NC[C@@H]3Cc3ccc(O)cc3)C[C@@H]2CC(C)C)cc1 (some centres not stated) | -25 | -30 | 10µM* | 9%
Cc1nn(-c2ccc(F)cc2)c(Cl)c1C(=O)OC(C)C(=O)N(C)C1CCCCC1 (configuration not stated) | -2 | 8 | 5µM* | -5%
COc1ccc(CN2C3CCC2CC(NC(=O)c2cccc(F)c2)C3)cc1 (configuration not stated) | -15 | -86* | 18% | -4%
CCCOc1ccc(C(=O)NCC(c2cccs2)N(C)C)cc1 (configuration not stated) | -3 | -2 | -11% | 3%
CC(=O)c1cccc(CN2CCN(Cc3ccc(F)cc3)C(CCO)C2)c1 (configuration not stated) | -4 | ? | -13% | -10%
